AC50 data for 1 molecule are collected here from PubChem BioAssay AID2284057 (EPA ToxCast).

Activity calls are given as the source filed them. Rule for the calls: active = hit-call score of the fitted dose curve at least 0.9, where 1 is the maximum; inactive = score below 0.9.

Chain of CYP2B6, CYP2B6 (gene 1555) (P20813 whole entry, looked up): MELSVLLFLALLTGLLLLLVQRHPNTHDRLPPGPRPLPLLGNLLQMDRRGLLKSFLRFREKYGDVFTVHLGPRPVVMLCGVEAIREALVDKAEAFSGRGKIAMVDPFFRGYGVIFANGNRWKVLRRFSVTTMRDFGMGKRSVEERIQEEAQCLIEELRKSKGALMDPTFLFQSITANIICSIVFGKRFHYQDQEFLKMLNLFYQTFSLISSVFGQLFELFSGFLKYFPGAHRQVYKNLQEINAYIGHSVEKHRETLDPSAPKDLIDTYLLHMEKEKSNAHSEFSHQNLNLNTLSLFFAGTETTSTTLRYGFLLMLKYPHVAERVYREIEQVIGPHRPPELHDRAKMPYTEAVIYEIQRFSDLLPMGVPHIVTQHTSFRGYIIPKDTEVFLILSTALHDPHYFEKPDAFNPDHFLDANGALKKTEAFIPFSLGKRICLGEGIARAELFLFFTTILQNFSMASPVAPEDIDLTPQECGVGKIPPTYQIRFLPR

The test addresses CYP2B6, CYP2B6 (gene 1555) (UniProt P20813). As to the kind of experiment: ERF_FR_ADME_hCYP2B6: Eurofins (ERF) CYP450-related Enzyme Activity (ADME) LeadHunter Assay for CYP2B6. On the procedure: ERF_FR_ADME_hCYP2B6 is a biochemical, single-readout assay that uses extracted gene-proteins in a cell-free assay. Measurements were taken 0.5 hour after chemical dosing in a 96-well plate. See CYP2B6 inhibition (recombinant, EFC substrate).ERF_FR_ADME_hCYP2B6 is an assay component calculated from the ERF_FR_ADME_hCYP2B6 assay. It is designed to measure enzyme activity using a type of enzyme reporter as detected by fluorescence intensity of HFC with fluorimetry technology.Data from the assay component ERF_FR_ADME_hCYP2B6 was analyzed at the assay endpoint, ERF_FR_ADME_hCYP2B6, in the positive analysis fitting direction relative to acetonitrile as the negative control and baseline of activity. Using a type of enzyme reporter, loss-of-signal activity can be used to understand changes in enzymatic activity as they relate to gene CYP2B6. To generalize the intended target to other relatable targets, this assay endpoint is annotated to the cyp intended target family, where the subfamily is steroidogenesis-related.
[…] are incubated for 15 minutes at 37 C with Bupropion as substrate and Clopidogrel as control inhibitor. Test Sample Requirements: Minimum for 1) Screen: 25 ul of 10 mM stock -OR- 1 mg (pre-weighed) for 10 uM final testing. 2) Dose Response: 60 ul of 10 mM stock -OR- 1 mg (pre-weighed). uM.
As to `O=C(/C=C/c1ccc(O)cc1)CC(=O)/C=C/c1ccc(O)cc1`, the AC50 is 1.27 µM (active).

In general, AC50 refers to the concentration at which the activity in the assay is half-maximal.
